IP6K1 inh – blocks human inositol hexakisphosphate kinase 1; IP6K1 kinase, ADP-Glo luminescence, 2 h; hits give low values; activity change, % (series mostly up to about 58 µM); 140,000 tested, 0.81% active; AID 1645851; in the data active means activity change below about -25%; further: on the % scale 0 is the no-effect control and ±100 the full control effect
Target sequence (Q92551 whole entry, looked up): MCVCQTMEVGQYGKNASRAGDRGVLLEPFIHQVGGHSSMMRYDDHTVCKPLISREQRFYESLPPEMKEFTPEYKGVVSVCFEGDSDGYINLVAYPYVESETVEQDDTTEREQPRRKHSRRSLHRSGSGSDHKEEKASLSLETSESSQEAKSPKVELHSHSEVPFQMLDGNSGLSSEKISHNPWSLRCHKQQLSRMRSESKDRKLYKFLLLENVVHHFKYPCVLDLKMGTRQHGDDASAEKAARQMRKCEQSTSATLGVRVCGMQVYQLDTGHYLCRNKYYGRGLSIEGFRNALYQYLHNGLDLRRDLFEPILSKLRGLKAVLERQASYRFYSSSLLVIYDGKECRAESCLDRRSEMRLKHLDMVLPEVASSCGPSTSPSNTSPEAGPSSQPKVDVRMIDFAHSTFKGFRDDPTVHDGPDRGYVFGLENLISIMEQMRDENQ
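ADP-Glo luminescence measures ADP made by human IP6K1 during a 2 h RT reaction with ATP/IP6 (mix at 1.3 mM/130 uM); top library doses 57.5 and 19.1 uM final.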
KDM5B inhibitor – inhibitors of human KDM5B histone demethylase. KDM5B demethylase, FDH-coupled NADH fluorescence (FDH is formaldehyde dehydrogenase). Potency, µM (top dose mostly 57.7 µM), most hits filed as inhibitors. 220,000 tested, 2.6% active; active means well fitted inhibition curve with a large enough effect; inconclusive means small, poorly fitted or top-dose-only effect; inactive means no such curve, though single readings can be large or run the other way; further: potency means the concentration at half of the fitted maximal effect; 0% is about no effect; nearly all actives have a fitted effect of over 70% in size
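KDM5BΔAP (200 nM final) in 50 mM HEPES pH 7.5, 0.01% Tween-20 was preincubated 10 min at RT with compound over a concentration range. Substrate mix (H3K4me3 12.5 µM, α-KG 25 µM, Fe²⁺, ascorbate, NAD⁺, FDH) was added, and NADH fluorescence change over 30 min gave dose-response curves.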
* hit, by the source's call; i = inactive; u = inconclusive; x = no result given. Sampled rows, rich in hits. Any-hit rate of the full collection: about 2.8%.

SMILES	IP6K1 inh	KDM5B inhibitor
COc1ccc(-c2ccc3nnc(CNC(=O)COc4ccccc4)n3n2)cc1	7	28µM*
O=C(Nc1ccc(F)cc1)c1ccc(Cn2ccn3nc4c(c3c2=O)CCCC4)cc1	0	u
N#Cc1cccc(C(=O)N2CC(COc3ccccc3)C3(C2)CN(c2ccccc2)C3)c1 (configuration not stated)	0	35µM*
COc1cc(-c2ccnc3nc(-c4ccco4)nn23)cc(OC)c1OC	-8	25µM*
O=C(NCC1CC1)c1ccc2nccn2c1	14	x
CCCOc1nccnc1NC1CCN(S(=O)(=O)CC)CC1	-2	28µM*
CC(=O)Nc1cc(C(=O)N2CCN(C3CCCCC3)CC2)c2ccc(C)nc2c1	20	u
Cc1noc(-c2cccn3c(CNC(=O)c4c[nH]c5ccccc45)nnc23)n1	32	u
Cc1ccc(CN2CCCC(C(=O)N3CCN(c4ccccn4)CC3)CCNC(=O)CC2)s1 (configuration not stated)	-6	28µM*
O=C(O)c1cc(O[C@@H]2O[C@H](CO)[C@@H](O)[C@H](O)[C@H]2O)ccc1O	8	x
CCOc1nccnc1NC1CCN(C(=O)c2ccnn2CC)CC1	-2	28µM*
COc1cccc(-c2cc(C(=O)NCc3ccccn3)c3cnn(C)c3n2)c1	4	x
Cc1ccc(F)cc1-c1cccc(CCOc2cnc3c(ccn3CC(=O)O)c2)c1	-19	35µM*
Cc1ccc2cc(-c3ccccc3)[nH]c2c1	x	i
CNC(=O)N1CCC(Oc2ncccc2C(=O)N(C)C)C1 (configuration not stated)	6	i
COCCNc1nc2c(S(=O)(=O)c3cc(C)ccc3C)nnn2c2ccccc12	9	79µM*
O=C1CC(c2ccccc2)N(C(=O)C2CC2)CCCN(C(=O)c2ccc3cc[nH]c3c2)CCN1 (configuration not stated)	4	28µM*
O=C1Nc2ccc(Br)cc2C(=O)N2CCN(C(=O)c3ccccc3)C[C@H]12	-2	i
COc1cc2c(cc1OC)C(C[C@H]1CN(S(=O)(=O)c3ccccc3)CC[C@H]1CC(=O)O)=NCC2	19	25µM*
Fc1ccc2nc(CO[C@H]3CN(Cc4ccccn4)C[C@H]3F)[nH]c2c1	2	i
COc1ccc(CCc2nc3nccc(-c4ccncc4)n3n2)cc1	-13	i
COc1cccc(CN2CCCOCCNC(=O)CC2)c1OC	-7	i
Cc1ccccc1-c1cnc2[nH]cc(CC(=O)NCc3ccccc3)c2c1	-16	i
CCCC(C)N1CC2(CCN(C(=O)c3cnc(C)cn3)CC2)OC1=O (configuration not stated)	8	i
N#C/C(=C\c1ccc(-c2ccc(Cl)cc2Cl)o1)c1nc2ccccc2[nH]1	x	i
SMILES	IP6K1 inh	KDM5B inhibitor
c1ccc(Nc2cc3c(cn2)CN(Cc2ccsc2)CCN3)cc1	12	40µM*
COc1ccccc1CCNC(=O)CCSc1nc(Cl)nc2nc[nH]c12	x	i
COc1ccc(-c2cc3c(ccn3C)c(C(=O)NCCC(N)=O)n2)cc1OC	-4	35µM*
COc1ccc(Cl)cc1-c1ccc2c(c1)C(=O)N1CCN(C(=O)[C@@H](O)c3ccccc3)C[C@H]1C(=O)N2	1	u
Cc1cccc(-c2nc3ccc(C(=O)NCc4ccccc4F)cc3o2)n1	10	x
COc1ccccc1C(=O)N1CCCN(c2nnc3cccc(C)n23)CC1	11	25µM*
Cc1noc(-c2cccc(F)c2)c1C(=O)NCCCCc1ccccc1	19	i
COC(=O)CN(C)Cc1cn(-c2ccc(C)cc2)nc1-c1cccc(C)c1	0	i
CC(Cc1cnccn1)NC(=O)c1ccc2nc(-c3ccc(F)cc3)cn2c1 (configuration not stated)	-4	u
COc1ccc(NC(=O)N2C[C@@H]3C[C@H](C2)c2ccc(NC(=O)Nc4ccccc4)c(=O)n2C3)cc1	0	u
Cc1ccccc1-n1nc(-c2c(C)nc3scc(CC(=O)NCC(C)C)n3c2=O)cc1C	0	28µM*
Cn1ncc2c(C(=O)NCc3cccc(F)c3)cc(-c3ccc(C(F)(F)F)cc3)nc21	-8	x
Cc1cccc(C)c1-c1nc(C(=O)N2CCC(C#N)CC2)n2ccccc12	-23	100µM*
COC(=O)c1cccc(CN2C(=O)SC(Nc3ccc(Cl)cc3)C2=O)c1 (configuration not stated)	-13	u
Cc1ccc(C2Cn3nnc(C(=O)N4CCC(C(=O)NC5CC5)CC4)c3CO2)cc1 (configuration not stated)	0	i
O=C(c1cn2cc(-c3ccccc3)sc2n1)N1CCOCC1	-18	x
COc1ccccc1CN1CCc2nc(C(=O)Nc3ccccc3)oc2CC1	-2	u
COc1ccccc1OCCNC(=O)c1ccc(Cn2ccn3nc4c(c3c2=O)CCCC4)cc1	32	25µM*
N#Cc1nc(-c2cccc3ccccc23)oc1N1CCC(C(N)=O)CC1	x	i
C=CCNc1nc(C(=O)OCC(=O)NCC(=O)Nc2c(C)cc(C)cc2C)cs1	x	i
